Shown are actives, neighbours in structure and some others; about 19% of the full set was active somewhere.
HT1080 IDH1KD tx – qHTS for induction of synthetic lethality in tumor cells producing 2HG: qHTS for the HT-1080-IDH1KD cell line | 360,000 compounds, 2% hits | HT-1080 IDH1 knockdown viability, ATP luminescence, 48 h | Potency, µM (highest dose often 46.1 µM), without a hit: at the top dose activity, negative = toxicity, usual class: cytotoxic;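 also: potency is read from the fitted curve at half-maximal effect; 0% = DMSO wells and -100% = cell-free medium wells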
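Knockdown cells (IDH1KD HT-1080) received compounds 2 h after plating at 750 cells/well and were kept 48 h at 37 °C in 5% FBS RPMI. A CellTiter-Glo luminescence read gave % activity for curve fitting.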
IL-1B inflam inh – qHTS for Inhibitors of Inflammasome Signaling: IL-1-beta AlphaLISA Primary Screen; AID 743279, 2014; THP-1 LPS/ATP IL-1B secretion, AlphaLISA, 16 h; active compounds read low; activity change, % at 57.5 µM; 360,000 compounds, 4.7% hits; in the data active = activity change below about -50%; inconclusive = mostly about -30% to -49%
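Secreted IL-1B measured by AlphaLISA bead assay after 16 h compound exposure of THP-1 cells; compounds (final up to 57.5 uM) added 1 h before LPS (250 ng/mL) and ATP (1.25 mM) stimulation; lower signal means less secretion.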
HT1080-NT tox – qHTS for induction of synthetic lethality in tumor cells producing 2HG: qHTS for the HT-1080-NT fibrosarcoma cell line. HT-1080-NT fibrosarcoma viability, CellTiter-Glo ATP luminescence, 48 h. Potency, µM (titrated, usually from 46.1 µM), without a hit: at the highest dose activity, negative = less viability, actives largely listed as cytotoxic. 360,000 compounds, 1.6% hits. AID 686970, 2013;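 also: NT is the 2HG producing partner of a matched IDH1 knockdown line; potency is read from the fitted curve at half-maximal effect; 0% = DMSO-treated cells and -100% = media-only wells without cells; nearly all actives have a fitted effect of over 55% in size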
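Toxicity toward the 2HG-producing NT line was scored as %Activity, normalised to DMSO and no-cell wells, from CellTiter-Glo luminescence after 48 hours' treatment.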
uPA generation – qHTS for Inhibitors of Cell Surface uPA Generation; cell surface uPA generation assay, qHTS; Potency, µM (doses to about 38.3 µM), for inactives: top-dose activity change, negative = inhibition, hits mostly inhibitors; 330,000 compounds, 0.31% hits; AID 540303, 2011; active = well fitted inhibition curve with a large enough effect; inconclusive = small, poorly fitted or top-dose-only effect; inactive = no such curve, though single readings can be large or run the other way; tested in mouse RAW 264.7 cells; also: potency is read from the fitted curve at half-maximal effect; nearly all actives have a fitted effect of over 55% in size
DT40 TDP1 CPT – qHTS for Inhibitors of human tyrosyl-DNA phosphodiesterase 1 (TDP1): qHTS in cells in presence of CPT; Potency, µM (titrated, usually from 46.2 µM), for the others: at the top dose activity change, negative = growth inhibition, actives largely listed as inhibitors; chicken DT40 Tdp1-/-;hTDP1 cells + 20 nM CPT, ATP luminescence, 48 h; 420,000 compounds, 12% hits; also: potency is read from the fitted curve at half-maximal effect; nearly all actives have a fitted effect of over 55% in size
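Chicken DT40 Tdp1-/- cells complemented with human TDP1, 400 cells/well, exposed to compounds plus 20 nM camptothecin for at least 48 h at 37 C; viability read as ATP content by CellTiter-Glo luminescence.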
TDP1 cell noCPT – qHTS for Inhibitors of human tyrosyl-DNA phosphodiesterase 1 (TDP1): qHTS in cells in absence of CPT. Potency, µM (highest dose often 46.2 µM), for the others: top-dose activity change, negative = growth inhibition, most hits filed as inhibitors. DT40 Tdp1-/- hTDP1 cells, no CPT, ATP luminescence, 48 h. 420,000 compounds, 15% hits; also: potency is read from the fitted curve at half-maximal effect; nearly all actives have a fitted effect of over 55% in size
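Chicken DT40 Tdp1-/- cells complemented with human TDP1, screened without camptothecin (DMSO vehicle only), 400 cells/well. Compounds pin-transferred, cells incubated at 37 °C for at least 48 hr. Growth read as ATP-dependent luminescence (CellTiter-Glo, 30 min at RT).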
The depositor's hits bear a star; i = inactive; ? = inconclusive; . = no result shown. Unless noted, calls follow the shape of the dose curve; as a rule, active = well fitted curve in the direction sought with a large enough effect; inconclusive = small, poorly fitted or top-dose-only effect, or another doubt; inactive = no such curve, though single readings can be large; an effect the other way counts as inactive or inconclusive. Unless noted, % is scaled to controls: 0 for no effect and ±100 for the full control effect.

SMILES	HT1080 IDH1KD tx	IL-1B inflam inh	HT1080-NT tox	uPA generation	DT40 TDP1 CPT	TDP1 cell noCPT
CC(=O)N1c2ccc(S(=O)(=O)N3CCCC(C(=O)NCc4ccccc4Cl)C3)cc2CC1C (configuration not stated)	-15.8%	-55.1*	-2.8%	2.1%	?	-11.2%
O=C1c2cccc(OCC(=O)N3CCCc4ccccc43)c2CCN1Cc1cccnc1	-10.7%	-7.2	-6.8%	-9.6%	23.1µM*	9.2µM*
Cc1ccc(N(C(=O)c2sc(C)nc2C)C(C(=O)NCc2ccco2)c2ccccc2)cc1 (configuration not stated)	0.0%	-54.5*	0.0%	6.0%	?	?
CCc1nc2ccc(C(=O)Nc3ccc(OC)c(OC)c3)cn2c1N(CC)Cc1ccc(OC)c(OC)c1	8.4%	-12.3	7.9%	.	?	?
Cc1ccc(OC(=O)c2cccc([N+](=O)[O-])c2)c(-n2nc3ccccc3n2)c1	-8.3%	2.2	1.3%	-2.0%	-14.5%	-29.3%
Cc1ccc2nc(Cl)c3cc(C(=O)N(C)C4CCCCC4)sc3c2c1	.	.	.	.	-16.5%	-17.5%
CC(C)c1cnc2c(c1SCC(=O)N1CCCCC1)c(=O)n(C)c(=O)n2C	.	.	.	.	23.1µM*	?
COc1ccc(/C=N/NC(=O)c2nnn(-c3nonc3N)c2CN(C)c2ccccc2)cc1	-0.3%	?	-17.6%	-5.0%	?	?
COc1ccc(C)cc1NC(=O)CCCN1C(=O)CN(C)C1=O	8.2%	16.1	9.2%	-0.1%	0.6%	-7.1%
N=C1C(c2nc3ccccc3[nH]2)=C(O)CN1c1ccc(CC(=O)O)cc1	13.8%	13.3	19.6%	.	10.2%	0.4%
CCCCCCc1ccc(N2C[C@H](CCCCC)[C@@H](CC(=O)NCc3ccccc3)C2=O)cc1	3.8%	-12.9	15.9%	12.2%	14.1µM*	18.4µM*
CCc1ccc(NC(=O)c2cnn3ccccc23)cc1	?	-10.6	?	?	3.8%	-22.6%
O=C(Nc1cc(C(=O)NC2CCOCC2)c2c(c1)ncn2C1CCCC1)c1ccccc1	.	.	.	.	2.1%	-14.1%
O=C(Nc1cccc(Br)c1)Nc1nc2c(s1)CCCCCC2	.	.	.	.	7.31µM*	8.2µM*
COc1ccc(S(=O)(=O)N(C)CC(=O)Nc2ccc(C)cc2)cc1OC	-1.7%	-14.5	-3.7%	-17.1%	23.1µM*	?
COc1ccc(C(=O)NCC2Cc3cc(F)cc(-c4cncnc4)c3O2)cc1 (configuration not stated)	.	.	.	.	-12.6%	-30.0%
CCOC(=O)c1c(S(=O)(=O)N2CCCC(C(=O)Nc3ccccn3)C2)c(C)n(C)c1C (configuration not stated)	.	.	.	.	-12.8%	3.8%
CCCCCCCCCCn1ccc(=N)cc1	10.3µM*	-95.1*	?	-11.3%	0.0058µM*	0.0184µM*
NC(=S)NN=C1CCC(C2CCCCC2)CC1 (configuration not stated)	-4.9%	?	1.4%	-4.7%	5.8µM*	3.66µM*
Cc1ccc(NS(=O)(=O)c2ccc(NC(=O)c3ccc(Br)o3)cc2)c(C)c1	?	-25.1	?	-5.8%	?	25.9µM*
COc1cc(/C=C/C(=O)c2cccc([N+](=O)[O-])c2)cc(OC)c1OC	?	-60.9*	?	-12.8%	5.8µM*	5.17µM*
Cc1ccc(NC(=O)CSc2nc3c([nH]c4ccccc43)c(=O)n2C)cc1	-2.6%	36.8	-1.3%	-11.2%	13µM*	8.2µM*
COc1ccc2c(c1)C(=O)[C@@H](O)[C@H](c1ccc(OC)c(Br)c1)O2	-27.0%	22.4	-24.1%	?	20.6µM*	?
CN(CC(=O)Nc1ccccc1Cl)C(=O)COC(=O)C1CCN(c2ccc(C(F)(F)F)cn2)CC1	9.7%	3.5	15.5%	3.5%	-20.8%	?
Nc1ccc(C2=Nc3cccc4cccc(c34)N2)cc1	-5.6%	19.2	-12.7%	-10.7%	-6.3%	?
SMILES	HT1080 IDH1KD tx	IL-1B inflam inh	HT1080-NT tox	uPA generation	DT40 TDP1 CPT	TDP1 cell noCPT
CCc1nc2ccc(C(=O)NCc3ccccc3OC)cn2c1N(C)Cc1ccc(N(C)C)cc1	-0.1%	-16.9	0.0%	.	20.6µM*	20.6µM*
C=CCN(CC=C)S(=O)(=O)c1ccc(NC(=S)NC(=O)C2CC2)cc1	?	7.0	?	6.4%	23.1µM*	13µM*
CC(=O)c1cccc(OCc2cc(C(=O)N(C)C(C)c3ccccn3)no2)c1 (configuration not stated)	-4.5%	i	5.7%	2.1%	?	?
Cc1ccc(Nc2nnc(SCC(=O)c3ccc(Br)s3)s2)c(C)c1	-1.9%	?	0.6%	-0.4%	-6.8%	?
Cc1ccc(NC(=O)Cn2ccn(Cc3ccc(Cl)cc3)c(=O)c2=O)cc1C	.	.	.	.	-11.1%	4.7%
Cc1ccc(C)c(C(C)NC(=O)c2ccc(Br)o2)c1 (configuration not stated)	2.4%	-57.2*	-2.8%	-2.9%	?	?
COc1cccc(CNS(=O)(=O)c2ccc3c(c2)CC(C)N3C(=O)C2CC2)c1 (configuration not stated)	-20.7%	2.0	?	-5.1%	20.6µM*	10.3µM*
CC[n+]1c(/C=C(\C)SC)sc2ccccc21	-7.6%	25.8	-1.7%	-14.2%	9.2µM*	8.2µM*
Cc1cc(NC(=O)c2ccc(C#N)cc2)on1	1.9%	-17.9	-0.2%	-5.1%	-8.6%	-28.1%
CCCNC(=O)N(C)C[C@H]1Oc2ncc(C#CCc3ccccc3)cc2C(=O)N([C@H](C)CO)C[C@H]1C	-3.1%	-26.9	-10.2%	.	29.1µM*	10.3µM*
O=S(=O)(c1ccccc1)c1cccc(S(=O)(=O)N2CCCCC2)c1	-0.5%	-28.1	-13.0%	9.2%	?	?
COC(=O)[C@@]12C[C@@H](CC(=O)NCCC(C)C)C(=O)N(CCc3ccc(OC)c(OC)c3)C1=CCC(C)(C)C2	-26.7%	.	-14.5%	.	?	20.6µM*
CC(=O)N1CCOCCOCCN(C(C)=O)CCOCC1	12.0%	6.0	18.3%	2.1%	5.7%	-2.3%
Cc1cc(OCC(=O)N(C)Cc2ccccc2)ccc1Br	0.0%	7.3	14.4%	8.9%	?	23.1µM*
O=C(/C=C/c1ccccc1)NC(=S)NNC(=O)Cc1cccs1	?	39.0	?	-0.6%	?	18.4µM*

Screens from PubChem BioAssay.
